# From PubChem
# FEN1 inhibitor: blocks human flap endonuclease 1; P39748; Recombinant FEN1 flap cleavage, fluorescence, 15 min; Potency, µM (highest dose often 114 µM), for the others: at the top dose activity change, negative = inhibition, actives largely listed as inhibitors; 0.35% of 390,000 active; further: on the % scale 0 is the no-effect control and ±100 the full control effect; nearly all actives have a fitted effect of over 65% in size
# Target sequence (P39748 whole entry, looked up): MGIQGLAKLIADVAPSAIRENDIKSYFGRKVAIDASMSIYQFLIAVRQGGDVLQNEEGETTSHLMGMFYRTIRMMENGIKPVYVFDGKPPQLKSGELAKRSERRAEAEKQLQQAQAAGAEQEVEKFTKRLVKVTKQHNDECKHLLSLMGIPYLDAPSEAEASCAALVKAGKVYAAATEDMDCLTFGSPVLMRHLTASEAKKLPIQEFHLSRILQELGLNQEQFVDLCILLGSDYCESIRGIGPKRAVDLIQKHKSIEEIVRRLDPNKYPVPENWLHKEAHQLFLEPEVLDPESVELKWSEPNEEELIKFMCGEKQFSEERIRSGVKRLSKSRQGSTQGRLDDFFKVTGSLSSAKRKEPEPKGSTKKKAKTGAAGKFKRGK
#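 FEN1 at 10 nM preincubated with compounds 15 min at room temperature, then flap DNA substrate added at 50 nM final. Signal read at 0 and 15 min; concentration-response fitted with four-parameter Hill equation.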
# POLK inh: DNA polymerase kappa (human) inhibition; Q9UBT6; purified Pol kappa, fluorescent DNA synthesis assay, 10 min; Potency, µM (doses to about 107 µM), for inactives: at the top dose activity, negative = inhibition, most hits filed as inhibitors; 0.53% of 400,000 active; AID 588579; further: on the % scale 0 is the no-effect control and ±100 the full control effect
#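 First, compounds were pin-transferred onto 10 nM Pol kappa. After 15 min at room temperature, substrate was added to 50 nM final. Fluorescence was then measured kinetically at 0 and 10 min.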
# POLH inh: inhibitors of human DNA polymerase eta; Q9Y253; recombinant Pol eta, fluorescent DNA replication assay; Potency, µM (titrated, usually from 114 µM), for the others: at the top dose activity change, negative = inhibition, usual class: inhibitors; 1.2% of 390,000 active; AID 588591; further: on the % scale 0 is the no-effect control and ±100 the full control effect
#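 Fluorescent replication assay: 50 nM final substrate added after a 15 min room-temperature compound preincubation with 10 nM enzyme. Signal taken at 0 min and again at 10 min.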
# Pol beta inh: blocks human DNA polymerase beta activity | P06746 | Pol beta primer extension/strand displacement, fluorescence kinetic | Potency, µM (top dose mostly 114 µM), for inactives: top-dose activity change, negative = inhibition, hits mostly inhibitors | 1.3% of 340,000 active; further: on the % scale 0 is the no-effect control and ±100 the full control effect
#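 Preincubation: enzyme (10 nM) with compound, 15 min, RT. Reaction: substrate added to 50 nM final. Reads: 0 and 10 min. Analysis: normalized, Hill fit.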
# Pol iota inh: blocks human DNA polymerase iota activity; Pol iota fluorescent replication assay, 10 min; Potency, µM (series often up to 115 µM), for the others: at the top dose activity, negative = inhibition, most hits filed as inhibitors; 1% of 390,000 active; AID 588590
#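 Fluorescent replication assay read twice, at 0 min and 10 min after adding 50 nM (final) substrate. Enzyme (10 nM) and compounds were first incubated 15 min at room temperature; enzyme-free buffer wells were negative controls.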
# TDP1 inh: blocks human tyrosyl-DNA phosphodiesterase 1; recombinant TDP1, AlphaScreen DNA substrate cleavage; Potency, µM (series often up to 130 µM), for inactives: top-dose activity change, negative = inhibition, hits mostly inhibitors; 0.28% of 350,000 active; further: on the % scale 0 is the no-effect control and ±100 the full control effect; nearly all actives have a fitted effect of over 40% in size
#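 Enzyme-compound mixtures sat 15 min at room temperature, followed by a 5 min reaction with 15 nM final substrate and 10 min with AlphaScreen beads. Recombinant human Tdp1 was used at 1 nM final.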
# An asterisk follows results filed as active; ? = inconclusive; / = not tested or not shown; ! = repeats disagree; [ ] = remark or other dose. A selection: hits, their analogues and other compounds. The true share with any hit is near 2.4%. The call rests on the fitted dose curve; in most records, active means well fitted curve in the direction sought with a large enough effect; inconclusive means small, poorly fitted or top-dose-only effect, or another doubt; inactive means no such curve, though single readings can be large; an effect the other way counts as inactive or inconclusive. Potency means the concentration at half of the fitted maximal effect.
SMILES,FEN1 inhibitor,POLK inh,POLH inh,Pol beta inh,Pol iota inh,TDP1 inh
Cc1ccc(N2C(=O)NC(=O)/C(=C\c3cn(CC(=O)O)c4ccccc34)C2=O)cc1,-36%,-3%,?,0%,32µM*,/
O=C1NC(=S)NC(=O)C1C(=O)Nc1ccccc1,/,-9%[60.1 µM],/,/,/,13%
CCc1nnc(NC(=O)CSc2ccc(-c3ccco3)nn2)s1,2%,1%,-20%,14µM*,14%,22µM*
Cc1cc(C=C2C(=O)NC(=S)NC2=O)c(C)n1-c1ccc2c(c1)OCO2,-20%,79µM*,20µM*,89µM*,20µM*,4%
Cc1ccc(N2C(=O)NC(=O)/C(=C\c3cnc(-c4ccccc4)nc3)C2=O)cc1,-2%,-7%,-7%,3%,-3%,/
Cc1cc(C)cc(Oc2nc3ccccn3c(=O)c2/C=C(\C#N)c2nc3ccccc3s2)c1,-15%,-4%,?,?,24%,3%
CC(C)CC(=O)Nc1ccc(C(=O)Cn2c(=O)oc3ccccc32)cc1,-10%,-7%,0%,20µM*,?,-6%
C(=NC1CCCCC1)=NC1CCCCC1,/,/,/,/,/,6%
CC(C)c1cc2c(c(O)c1O)[C@@]1(C(=O)O)CCCC(C)(C)[C@@H]1CC2,/,-10%[60.1 µM],/,/,/,12%
CCCCCCCCCCCCCCOS(=O)(=O)O,/,?,/,/,/,8%
CCCCOC(=O)c1ccccc1C(=O)OCc1ccccc1,-26%,-4%,-2%,/,-28%,40µM*!
Cc1ccc2nc3sc(=O)sc3nc2c1,/,6%[60.1 µM],/,/,/,20%
Cc1cccn2c(=O)c(/C=C(\C#N)c3nc4ccccc4s3)c(Oc3ccc(F)cc3)nc12,?,-4%,79µM*,?,?,-8%
O=C(O)C(Cl)Br (stereo not drawn),/,/,/,/,/,6%
O=S(=O)(Cl)c1ccccc1,/,/,/,/,/,21%
[N-]=[N+]=[N-],/,/,/,/,/,15%
CO/C1=C\C(C)=C\[C@@H](C)[C@@H](O)[C@@H](C)C/C(C)=C/C=C/[C@H](OC)[C@@H]([C@@H](C)[C@@H](O)[C@H](C)[C@@]2(O)C[C@@H](O)[C@H](C)C(C(C)C)O2)OC1=O (stereo partly drawn),/,?,/,/,/,16%
N.N.N.N.N.N.N.N.N.N.N.N.N.N.O.O.[Cl-].[Cl-].[Cl-].[Cl-].[Cl-].[Cl-].[Ru].[Ru].[Ru],/,/,25µM*,5.6µM*,8.9µM*,15%[56.1 µM]
CC12C=CC(=O)C=C1CCC1C2=CCC2(C)C1CC[C@@H]2C(=O)CN1CCN(c2cc(N3CCCC3)nc(N3CCCC3)n2)CC1 (stereo partly drawn),/,-15%[60.1 µM],/,/,/,15%
CCOP(=S)(OCC)Oc1nc(Cl)c(Cl)cc1Cl,-4%,15%,-15%,/,10%,50µM*!
COc1ccc(-n2c(O)c(/C=C3\C=Nc4ccccc43)c(=O)[nH]c2=O)cc1,-17%,-5%,?,-21%,?,/
Cc1c(C=O)c2ccccc2n1Cc1ccccc1,6%,-14%,-29%,21%,26%,/
O=Cc1c(C(=O)O)n(Cc2ccc(Cl)cc2)c2ccccc12,4%,-16%,50µM*,?,?,-9%
O=c1[nH]c(=O)n(-c2ccc(F)cc2)c(O)c1/C=C1\C=Nc2ccccc21,-3%,?,89µM*,17%,7.9µM*,/
c1ccc(OP(Oc2ccccc2)Oc2ccccc2)cc1,/,/,/,/,/,8%
O=c1[nH]c(=O)n(-c2ccccc2F)c(O)c1/C=C1\C=Nc2ccccc21,?,0%,-8%,2%,?,/
COC[C@H]1OC(=O)c2coc3c2[C@@]1(C)C1=C(C3=O)C2CCC(=O)[C@@]2(C)C[C@H]1OC(C)=O (stereo partly drawn),13µM*!,?,-3%[57.1 µM],1%[57.1 µM],-4%[58.9 µM],12%[56.1 µM]
Cc1ccc(NC2C(=O)NC(=O)NC2=O)cc1,-1%,-15%,79µM*,/,0.71µM*,/
S=c1[nH]nc(-c2ccco2)n1Cc1ccccc1,-8%,-1%,-8%,32µM*,21%,-3%
C/C=C(\C)C(=O)OC1C(C)=C2C(C1OC(=O)CCCCC)C(C)(OC(C)=O)CC(OC(=O)CCC)C1(O)C2OC(=O)C1(C)O (stereo not drawn),/,/,/,25µM*,/,/
